Where “and” joins values, the source holds several entries; their conditions need not be identical. Equal entries are not always repeated. Out of some 5,500 compounds screened, about 2,000 (36%) were called active. About 18% were inconclusive and are not listed. Cut-off read from the data, not from the text of the source: active = normalized growth mostly below about 0.91 (no sharp cut-off); inconclusive = no clear call, values can overlap the other calls; inactive = mostly above about 0.92. The list shows a part of the results.
Assay: chemical genetic growth profiling, strain panel (AID 1159580);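 note: tested at 20 µM; growth read once vehicle control cultures reached saturation at 30 °C; 1 = growth at the plate median or of vehicle wells; lower values mean less growth of the strain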
Conditions: S. cerevisiae deletion strains, growth OD

Measured: normalized growth

C=C[C@H]1CN2CC[C@H]1C[C@@H]2[C@@H](OC(=O)OCC)c1ccnc2ccc(OC)cc12
inactive: locus YAL013W, strain DEP1, hits give low values 1 | locus YAL021C, strain ccr4, hits give low values 0.93 | locus YAL026C, strain drs2, hits give low values 1.01 | locus YAL030W, strain snc1, hits give low values 0.989 | locus YBL061C, strain skt5, hits give low values 0.995 | locus YBR009C, strain hhf1, hits give low values 0.978 | locus YBR021W, strain FUR4, hits give low values 0.992 | locus YBR023C, strain chs3, hits give low values 0.997 | locus YBR171W, strain sec66, hits give low values 0.995 | locus YBR229C, strain ROT2, hits give low values 1 | locus YBR231C, strain swc5, hits give low values 1 | locus YBR279W, strain paf1, hits give low values 0.997 | locus YCL011C, strain gbp2, hits give low values 0.969 | locus YCL016C, strain dcc1, hits give low values 0.955 | locus YCL029C, strain bik1, hits give low values 1.02 | locus YCL061C, strain MRC1, hits give low values 0.979 | locus YCL069W, strain vba3, hits give low values 0.998 | locus YCR088W, strain abp1, hits give low values 0.999 | locus YDL005C, strain med2, hits give low values 0.978 | locus YDL035C, strain GPR1, hits give low values 0.981 | locus YDL040C, strain nat1, hits give low values 0.994 | locus YDL074C, strain BRE1, hits give low values 1.03 | locus YDL101C, strain DUN1, hits give low values 1.02 | locus YDL134C, strain PPH21, hits give low values 0.991 | locus YDL185W, strain tfp1, hits give low values 1.02 | locus YDL192W, strain arf1, hits give low values 1.01 | locus YDR001C, strain nth1, hits give low values 0.985 | locus YDR069C, strain doa4, hits give low values 0.979 | locus YDR101C, strain arx1, hits give low values 1 | locus YDR137W, strain rgp1, hits give low values 1.01 | locus YDR150W, strain NUM1, hits give low values 1.01 | locus YDR159W, strain sac3, hits give low values 1.03 | locus YDR162C, strain NBP2, hits give low values 1.02 | locus YDR195W, strain ref2 0.956 | locus YDR297W, strain sur2, hits give low values 1.01 | locus YDR318W, strain mcm21, hits give low values 1.01 | locus YDR334W, strain swr1, hits give low values 0.995 | locus YDR335W, strain msn5, hits give low values 0.983 | locus YDR388W, hits give low values 1.02 | locus YDR392W, strain spt3, hits give low values 0.879 | locus YDR502C, strain sam2, hits give low values 1.01 | locus YEL003W, strain gim4, hits give low values 0.999 | locus YEL037C, strain rad23, hits give low values 0.983 | locus YEL061C, strain CIN8 (second series), hits give low values 0.994 | locus YEL061C, strain CIN8, hits give low values 1.01 | locus YER015W, strain faa2, hits give low values 0.989 | locus YER016W, strain bim1, hits give low values 0.995 | locus YER110C, hits give low values 1.03 | locus YER111C, strain swi4, hits give low values 0.991 | locus YER155C, strain BEM2 (second series), hits give low values 1.01 | locus YER155C, strain BEM2, hits give low values 1 | locus YER167W, strain BCK2, hits give low values 0.997 | locus YFR010W, strain ubp6, hits give low values 1 | locus YGL078C, strain dbp3, hits give low values 1.01 | locus YGL086W, strain mad1, hits give low values 1.01 | locus YGL167C, strain pmr1, hits give low values 0.962 | locus YGL173C, strain kem1, hits give low values 1.01 | locus YGL227W, strain vid30, hits give low values 0.994 | locus YGL240W, strain doc1, hits give low values 1.01 | locus YGL248W, strain PDE1, hits give low values 1.03 | locus YGL253W, strain hxk2, hits give low values 1.04 | locus YGR135W, strain pre9, hits give low values 1.02 | locus YGR229C, strain SMI1, hits give low values 1.01 | locus YGR252W, strain gcn5, hits give low values 0.984 | locus YHR013C, strain ard1, hits give low values 0.951 | locus YHR027C, strain rpn1, hits give low values 0.983 | locus YHR030C, strain SLT2, hits give low values 1.01 and 1.08 | locus YHR079C, strain IRE1 (second series), hits give low values 1.03 | locus YHR079C, strain IRE1, hits give low values 1.03 | locus YHR094C, strain hxt1, hits give low values 1.02 | locus YHR129C, strain ARP1, hits give low values 1.01 | locus YHR142W, strain chs7, hits give low values 0.973 | locus YHR200W, strain rpn10, hits give low values 1.02 | locus YIL066C, strain RNR3, hits give low values 1.01 | locus YIL073C, strain SPO22, hits give low values 1.04 | locus YIL125W, strain kgd1, hits give low values 1.02 | locus YIR030C, strain dcg1, hits give low values 1.02 | locus YJL092W, strain hpr5, hits give low values 0.992 | locus YJL095W, strain BCK1 (second series), hits give low values 0.986 | locus YJL095W, strain BCK1, hits give low values 1.04 and 1.02 | locus YJL115W, strain asf1, hits give low values 0.966 | locus YJL129C, strain trk1, hits give low values 1.02 | locus YJL134W, strain LCB3, hits give low values 1.01 | locus YJL154C, strain vps35, hits give low values 0.986 | locus YJL164C, strain tpk1, hits give low values 0.966 | locus YJL166W, strain qcr8, hits give low values 1 | locus YJL168C, strain set2, hits give low values 1.03 | locus YJL187C, strain SWE1 (second series), hits give low values 1.03 | locus YJR043C, strain POL32, hits give low values 0.996 | locus YJR066W, strain TOR1, hits give low values 1 | locus YKL009W, strain mrt4, hits give low values 1.04 | locus YKL068W, hits give low values 1.02 | locus YKL085W, strain MDH1 (second series), hits give low values 1.01 | locus YKL085W, strain MDH1, hits give low values 1.01 | locus YKL160W, strain elf1, hits give low values 0.96 | locus YKL190W, strain CNB1, hits give low values 1.01 | locus YKR001C, strain vps1, hits give low values 1.01 | locus YKR026C, strain gcn3, hits give low values 0.998 | locus YKR091W, strain srl3, hits give low values 0.991 | locus YLL001W, strain dnm1, hits give low values 0.942 | locus YLL026W, hits give low values 0.985 | locus YLL041C, strain sdh2, hits give low values 0.976 | locus YLR027C, strain aat2, hits give low values 1.01 | locus YLR039C, strain RIC1, hits give low values 1.01 | locus YLR058C, strain SHM2, hits give low values 1.01 | locus YLR102C, strain apc9, hits give low values 1.02 | locus YLR113W, strain HOG1, hits give low values 1.01 | locus YLR221C, strain rsa3, hits give low values 1.04 | locus YLR258W, strain gsy2, hits give low values 0.973 | locus YLR262C, strain YPT6 (second series), hits give low values 1 | locus YLR262C, strain YPT6, hits give low values 1.05 | locus YLR268W, strain sec22, hits give low values 1.02 | locus YLR320W, strain mms22, hits give low values 1.07 | locus YLR330W, strain CHS5, hits give low values 1.01 | locus YLR342W, strain FKS1 (second series), hits give low values 0.998 | locus YLR342W, strain FKS1, hits give low values 0.995 | locus YLR357W, strain rsc2, hits give low values 0.962 | locus YLR370C, strain arc18, hits give low values 0.99 | locus YLR371W, strain rom2, hits give low values 1.02 | locus YLR384C, strain iki3, hits give low values 0.997 | locus YLR418C, strain cdc73, hits give low values 1.02 | locus YML016C, strain PPZ1, hits give low values 1.01 | locus YML032C, strain rad52, hits give low values 1.02 | locus YML120C, strain ndi1, hits give low values 0.973 | locus YML124C, strain tub3, hits give low values 1.02 | locus YMR058W, strain fet3, hits give low values 0.989 | locus YMR078C, strain ctf18, hits give low values 1.02 | locus YMR125W, strain sto1, hits give low values 0.963 | locus YMR129W, hits give low values 0.997 | locus YMR205C, strain PFK2, hits give low values 0.951 | locus YMR223W, strain ubp8, hits give low values 1.01 | locus YMR231W, strain pep5, hits give low values 1 | locus YMR263W, strain SAP30, hits give low values 1.03 | locus YMR307W, strain GAS1, hits give low values 0.905 | locus YNL067W, strain RPL9B, hits give low values 1.05 | locus YNL071W, strain lat1, hits give low values 0.997 | locus YNL183C, strain NPR1, hits give low values 0.986 | locus YNL209W, strain ssb2, hits give low values 0.983 | locus YNL233W, strain BNI4, hits give low values 1.03 | locus YNL248C, strain rpa49, hits give low values 1.02 | locus YNL250W, strain rad50, hits give low values 1.01 | locus YNL271C, strain bni1, hits give low values 1.04 | locus YNL298W, strain CLA4, hits give low values 1.03 | locus YNL307C, strain MCK1, hits give low values 1.02 | locus YNL322C, strain KRE1 (second series), hits give low values 0.988 | locus YNR049C, strain mso1, hits give low values 0.989 | locus YNR052C, strain pop2, hits give low values 1.02 | locus YOL006C, strain TOP1, hits give low values 1.14 | locus YOL012C, strain htz1 1.23 | locus YOL147C, strain pex11, hits give low values 1.02 | locus YOR001W, strain rrp6, hits give low values 1.01 | locus YOR061W, strain CKA2, hits give low values 1.02 | locus YOR069W, strain VPS5, hits give low values 1.01 | locus YOR070C, strain gyp1, hits give low values 1.03 | locus YOR080W, strain dia2, hits give low values 0.988 | locus YOR083W, strain WHI5, hits give low values 0.963 | locus YOR106W, strain vam3, hits give low values 0.934 | locus YOR136W, strain idh2, hits give low values 1.02 | locus YOR144C, strain elg1, hits give low values 1.02 | locus YOR184W, strain ser1, hits give low values 1.02 | locus YOR231W, strain MKK1, hits give low values 1.03 | locus YOR265W, strain rbl2, hits give low values 0.996 | locus YOR270C, strain vph1, hits give low values 1.07 | locus YOR290C, strain snf2, hits give low values 0.94 | locus YOR316C, strain cot1, hits give low values 1.02 | locus YPL051W, strain arl3, hits give low values 0.983 | locus YPL078C, strain atp4, hits give low values 0.946 | locus YPL106C, strain sse1, hits give low values 0.934 | locus YPL240C, strain hsp82, hits give low values 0.998 | locus YPL256C, strain CLN2, hits give low values 1.09 | locus YPR119W, strain clb2, hits give low values 1.01 | locus YPR141C, strain kar3, hits give low values 1.01 | locus YPR163C, strain tif3, hits give low values 1.03 | locus YPR167C, strain met16, hits give low values 1.02 | strain wtn01, hits give low values 1.04
